An excerpt weighted towards active compounds, which were near 4.8% of everything screened.
ssDAF-12 act = activators of S. stercoralis DAF-12 nuclear receptor. HEK293 ssDAF-12/GRIP1 lit1-tk-luc reporter, luminescence; % of 3 µM dafachronic acid response. actives 1% (n = 370,000). AID 652126. activation, % at 6.8 µM;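 active means activation above the mean over all tested compounds plus 3 SD, cut at about 0.9% in these data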;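 further: 0% = DMSO-only wells and 100% = 3 µM delta7-dafachronic acid wells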
DAX1 inh-1 = NR0B1 (DAX1) inhibition; HEK293 Gal4-DAX1 luciferase reporter, luminescence; inhibition, % at 6.75 µM; actives 0.99% (n = 340,000); AID 504766;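 active means inhibition above the mean over all tested compounds plus 3 SD, cut at about 4.2% in these data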;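 further: 0% = DAX1-transfected cells with DMSO and 100% = empty-vector control cells with DMSO; inhibition shows as a rise in luminescence from relieved DAX1 repression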
Target sequence (P51843 207-470 limits assumed): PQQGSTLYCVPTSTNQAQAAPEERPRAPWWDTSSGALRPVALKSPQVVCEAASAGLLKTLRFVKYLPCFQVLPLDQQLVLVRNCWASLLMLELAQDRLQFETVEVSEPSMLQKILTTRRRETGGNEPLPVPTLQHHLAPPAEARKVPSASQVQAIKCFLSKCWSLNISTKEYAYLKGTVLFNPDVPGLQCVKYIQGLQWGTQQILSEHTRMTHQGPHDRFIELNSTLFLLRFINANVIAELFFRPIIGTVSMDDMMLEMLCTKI
hcDAF12 agonist = activators of H. contortus DAF-12 nuclear receptor; HEK293 hcDAF-12 lit1-tk-luc reporter, luminescence; 0% DMSO, 100% Δ7-dafachronic acid; activation, % at 6.8 µM; actives 1.4% (n = 370,000);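 active means activation above the mean of all tested compounds plus 3 SD, cut at about 5.5% in these data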;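 further: 100% = response to 3 µM Δ7-dafachronic acid high control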
hgDAF12 agonist = activates the H. glycines DAF-12 receptor ligand-binding domain; HEK293 GAL4-hgDAF12 UAS-luciferase reporter, agonist luminescence; normalized to butyrate control; activation, % at 6.8 µM; actives 1.8% (n = 370,000);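 active means activation above a cutoff set at the mean of all screened compounds plus 3 SD, cut at about 10% in these data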;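 further: 0% = DMSO wells and 100% = sodium butyrate wells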
DAX1 inh-2 = inhibitors of DAX1 repression of SF-1 activated StAR promoter | inhibition, % at 6.8 µM | actives 1.1% (n = 370,000) | HEK293T StAR-luciferase reporter, SF-1/DAX-1 repression relief | AID 652010;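 active means inhibition above the mean over all tested compounds plus 3 SD, cut at about 3.6% in these data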;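 further: 0% = DAX-1 cells with DMSO and 100% = cells lacking DAX-1 with DMSO; higher inhibition means more luminescence from relief of DAX-1 repression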
SMARCA2 act = increases SMARCA2 function in MMTV reporter cells; MG213 cells, MMTV-luciferase reporter, dexamethasone, overnight; activation, % at 9.1 µM; actives 1% (n = 370,000); in the data active means activation above about 7.8%;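 further: 0% = vehicle wells and 100% = reference activator wells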
DAX1 inh confirm = confirmation of human DAX1 (NR0B1) inhibitors | shares compounds with DAX1 inh-2 | HEK293T StAR-promoter luciferase reporter, SF-1/DAX-1 repression | inhibition, % at 6.8 µM | actives 87% (n = 2,400);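 active means inhibition above the average of every tested compound plus 3 SD, cut at about 3.8% in these data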;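 further: 0% = DAX-1 cells with DMSO and 100% = no DAX-1 control cells with DMSO; active compounds raise luminescence by relieving repression of the StAR reporter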
SF1 AF2mut Luc = nonselective inhibitor or artifact in SF-1 mutant DAX1 counter-screen | actives 78% (n = 2,400) | shares compounds with DAX1 inh-2 | AID 652136 | HEK293 StAR-luciferase, SF-1 AF2 mutant, luminescence | inhibition, % at 6.8 µM;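 active means inhibition above the mean of all tested compounds plus 3 SD, cut at about 3% in these data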;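 further: 0% = DAX-1 transfected cells with DMSO and 100% = cells without DAX-1 with DMSO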
* hit, by the source's call.

`FC(F)(F)c1ccccc1NC(=S)OCCN1CCCC12CCC(c1ccccc1)CC2` (stereo unspecified) gave ssDAF-12 act -1, hcDAF12 agonist -3 and hgDAF12 agonist 1.
For O=C1CN(C(=O)C2CCCCC2)C=CN1CCc1ccccc1Br the results were ssDAF-12 act -2, hcDAF12 agonist -1 and hgDAF12 agonist 0.
O=C(NNC(=O)c1ccccc1O)c1cc2ccccc2o1 was read as ssDAF-12 act 1.1*, DAX1 inh-1 2, hcDAF12 agonist 5, hgDAF12 agonist 5, DAX1 inh-2 5.6*, SMARCA2 act 2, DAX1 inh confirm 3.8* and SF1 AF2mut Luc 4.0*.
Screening O=C(NCCc1ccccn1)c1ccc(OC2CCN(CCc3ccccc3)CC2)cc1 returned ssDAF-12 act 0, DAX1 inh-1 1, hcDAF12 agonist 3, hgDAF12 agonist 12*, DAX1 inh-2 5.8*, SMARCA2 act 6, DAX1 inh confirm 9.1* and SF1 AF2mut Luc 4.1*.
For Brc1ccc(-c2csc(/N=C/N3CCCC3)n2)cc1 the results were ssDAF-12 act -1, DAX1 inh-1 0, hcDAF12 agonist 0, hgDAF12 agonist 5, DAX1 inh-2 0 and SMARCA2 act 1.
`COc1ccc(CN(CCN2CCOCC2)C(=O)c2cccc(F)c2F)cc1OC` gave ssDAF-12 act -1, hcDAF12 agonist 1, hgDAF12 agonist 4, DAX1 inh-2 0 and SMARCA2 act -2.
Screening Cc1coc(C)c1C(=O)Nc1ccc2ccccc2c1 returned ssDAF-12 act 0.9*, DAX1 inh-1 1, hcDAF12 agonist 3, hgDAF12 agonist 8, DAX1 inh-2 7.4*, SMARCA2 act 1, DAX1 inh confirm 6.0* and SF1 AF2mut Luc 3.8*.
`COc1ccc(C=C(C#N)c2ccc(OC)cc2)cc1` gave ssDAF-12 act 0, DAX1 inh-1 4, hcDAF12 agonist 3, hgDAF12 agonist 17*, DAX1 inh-2 6.7*, SMARCA2 act 4, DAX1 inh confirm 9.1* and SF1 AF2mut Luc 4.0*.
Screening COc1ccc(-c2ccc(S(=O)(=O)N3CCCC3)cc2)cc1 returned ssDAF-12 act -1, DAX1 inh-1 5.2*, hcDAF12 agonist -2, hgDAF12 agonist -1, DAX1 inh-2 -1 and SMARCA2 act -2.
Cn1cc(CCNC(=O)c2ccc3nc(Cc4ccccc4F)oc3c2)cn1 was read as ssDAF-12 act -1, DAX1 inh-1 2, hcDAF12 agonist 4, hgDAF12 agonist 12*, DAX1 inh-2 5.0*, SMARCA2 act 2, DAX1 inh confirm 7.1* and SF1 AF2mut Luc 5.8*.
`COc1ccc(/C=C2\Cc3ccccc3C2=O)cc1OC` gave ssDAF-12 act -1, DAX1 inh-1 1, hcDAF12 agonist 0, hgDAF12 agonist 3, DAX1 inh-2 0 and SMARCA2 act 6.
For CCCCn1c(N)c(N(C)C(=O)CCCn2c(=O)oc3ccccc32)c(=O)[nH]c1=O the results were ssDAF-12 act 0, DAX1 inh-1 -1, hcDAF12 agonist 0, hgDAF12 agonist 4, DAX1 inh-2 0 and SMARCA2 act -3.
For CCOC(=O)[C@]12CCCCC/C=C\1N(Cc1ccc(OC)cc1)C(=O)[C@H]2CC(=O)NCCCOC the results were ssDAF-12 act -2, hcDAF12 agonist -2, hgDAF12 agonist -2, DAX1 inh-2 5.2*, SMARCA2 act 2, DAX1 inh confirm 3 and SF1 AF2mut Luc 0.
Screening O=C(OCC(=O)N1CCCCCC1)c1ccccc1Br returned ssDAF-12 act 0, DAX1 inh-1 2, hcDAF12 agonist 5.7*, hgDAF12 agonist 12*, DAX1 inh-2 4.5*, SMARCA2 act 3, DAX1 inh confirm 10* and SF1 AF2mut Luc 5.3*.
CCOC(=O)C1=C(C)NC(=O)C(C(N)=O)C12CCCCC2 (stereo unspecified) was read as ssDAF-12 act -1, DAX1 inh-1 0, hcDAF12 agonist -1, hgDAF12 agonist 1, DAX1 inh-2 -1 and SMARCA2 act 1.
Screening Cc1cc(CN(C)C(=O)c2ccc3nc(Cc4ccccc4F)oc3c2)n[nH]1 returned ssDAF-12 act -1, DAX1 inh-1 0, hcDAF12 agonist -2, hgDAF12 agonist 0, DAX1 inh-2 -1 and SMARCA2 act -2.
`COc1cc(C(=O)Nc2ccc(C)cc2)c2ccccc2n1` gave ssDAF-12 act 1, DAX1 inh-1 -2, hcDAF12 agonist 5.7*, hgDAF12 agonist 0, DAX1 inh-2 0 and SMARCA2 act 0.
Screening O=C(OCC(=O)N1CCN(c2ccccc2)CC1)c1ccccc1OC(F)F returned ssDAF-12 act -1, DAX1 inh-1 0, hcDAF12 agonist -1, hgDAF12 agonist 0, DAX1 inh-2 5.0*, SMARCA2 act -3, DAX1 inh confirm -2 and SF1 AF2mut Luc -1.
Screening CCC(C)c1ccc(NC(=O)Nc2cccnc2)cc1 (stereo unspecified) returned ssDAF-12 act 1, DAX1 inh-1 2, hcDAF12 agonist 0, hgDAF12 agonist 9, DAX1 inh-2 6.4*, SMARCA2 act 0, DAX1 inh confirm 4.7* and SF1 AF2mut Luc 3.6*.
`C/C(=N\NC(=O)c1cccc(C)c1O)c1ccc(NC(=O)Cc2ccccc2)cc1` gave ssDAF-12 act 0, DAX1 inh-1 2, hcDAF12 agonist 6.5*, hgDAF12 agonist 10, DAX1 inh-2 6.0*, SMARCA2 act 0, DAX1 inh confirm 4.8* and SF1 AF2mut Luc 3.8*.
`COCc1nnc(NC(=O)c2cccc(NC(=O)C(C)C)c2)s1` gave ssDAF-12 act -1, DAX1 inh-1 0, hcDAF12 agonist 1, hgDAF12 agonist 2, DAX1 inh-2 0 and SMARCA2 act 0.
`O=C(NC1CCCCC1)c1ccc(-c2cccc([N+](=O)[O-])c2)o1` gave ssDAF-12 act 0, DAX1 inh-1 1, hcDAF12 agonist 2, hgDAF12 agonist 9, DAX1 inh-2 7.9*, SMARCA2 act 4, DAX1 inh confirm 11* and SF1 AF2mut Luc 4.1*.
`CCN=C1NC(c2ccc(Cl)cc2)C(C(=O)OC)=C(C)N1Cc1cccc(C(F)(F)F)c1` (stereo unspecified) gave ssDAF-12 act -1, hcDAF12 agonist 2, hgDAF12 agonist 0, DAX1 inh-2 0 and SMARCA2 act -3.
Screening CC(=O)N1CCN(c2cc(C)nc3nc(C)nn23)CC1 returned ssDAF-12 act -1, hcDAF12 agonist -1, hgDAF12 agonist 0, DAX1 inh-2 0 and SMARCA2 act -5.
Cc1ccn2c(NC3CCCCC3)c(C)nc2c1 was read as ssDAF-12 act -1, DAX1 inh-1 5.1*, hcDAF12 agonist 0, hgDAF12 agonist 1, DAX1 inh-2 -1 and SMARCA2 act -4.

Bioassay records (PubChem BioAssay)
